# Source: PubChem BioAssay (National Center for Advancing Translational Sciences (NCATS))
# uPA generation = cell surface uPA generation inhibition; 330,000 tested, 0.31% active; cell surface uPA generation assay, qHTS; Potency, µM (doses to about 38.3 µM), without a hit: at the top dose activity change, negative = inhibition, hits mostly inhibitors; active = well fitted inhibition curve with a large enough effect; inconclusive = small, poorly fitted or top-dose-only effect; inactive = no such curve, though single readings can be large or run the other way; tested in mouse RAW 264.7 cells; note: potency is the fitted concentration of half-maximal effect; nearly all actives have a fitted effect of over 55% in size
# TDP1 cell CPT = growth inhibition of DT40 Tdp1-/-;hTDP1 cells with camptothecin (screen for TDP1 inhibitors). Potency, µM (top dose mostly 46.2 µM), for the others: at the top dose activity change, negative = growth inhibition, hits mostly inhibitors. 420,000 tested, 12% active. chicken DT40 Tdp1-/-;hTDP1 cells + 20 nM CPT, ATP luminescence, 48 h; note: potency is the fitted concentration of half-maximal effect; nearly all actives have a fitted effect of over 55% in size
#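 Cell growth measured by CellTiter-Glo luminescence after a minimum 48 h, 37 C compound exposure with 20 nM CPT in Tdp1-knockout DT40 cells stably expressing hTDP1, seeded 400/well; qHTS titration format.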
# IL-1B inflam inh = inflammasome signaling inhibition, IL-1 beta readout; 360,000 tested, 4.7% active; activity change, % at 57.5 µM; THP-1 LPS/ATP IL-1B secretion, AlphaLISA, 16 h; active compounds read low; AID 743279; in the data active = activity change below about -50%; inconclusive = mostly about -30% to -49%
#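 THP-1 cells pretreated 1 hr with compounds (up to 57.5 uM final), then stimulated with LPS (250 ng/mL final) plus ATP (1.25 mM final); secreted IL-1B measured by AlphaLISA after 16 hr, decreased signal indicating inhibition.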
# HT1080-NT tox = kills 2HG-producing HT-1080-NT fibrosarcoma cells; HT-1080-NT fibrosarcoma viability, CellTiter-Glo ATP luminescence, 48 h; 360,000 tested, 1.6% active; Potency, µM (doses to about 46.1 µM), inactives show at the top dose activity, negative = less viability, usual class: cytotoxic; AID 686970;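 note: NT is the 2HG producing partner of a matched IDH1 knockdown line; potency is the fitted concentration of half-maximal effect; 0% = DMSO-treated cells and -100% = media-only wells without cells; nearly all actives have a fitted effect of over 55% in size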
#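 Luminescent CellTiter-Glo readout after 48 hours of compound exposure at 37 degrees C defined viability of HT-1080-NT cells. Activity was normalized to DMSO wells and cell-free media wells; concentration-response curves were fitted and assigned curve classes.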
# HT1080 IDH1KD tx = toxicity to HT-1080 IDH1 knockdown cells (counter line) | AID 686971 | HT-1080 IDH1 knockdown viability, ATP luminescence, 48 h | 360,000 tested, 2% active | Potency, µM (highest dose often 46.1 µM), inactives show at the highest dose activity, negative = toxicity, hits mostly cytotoxic;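 note: potency is the fitted concentration of half-maximal effect; 0% = DMSO wells and -100% = cell-free medium wells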
#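 HT-1080-IDH1KD cells (IDH1 knocked down), 750/well in RPMI with 5% FBS, treated with compound 48 h at 37 degrees C. Viability by CellTiter-Glo luminescence, normalised to DMSO and no-cell wells; concentration-response curves classed.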
# TDP1 cell noCPT = qHTS for Inhibitors of human tyrosyl-DNA phosphodiesterase 1 (TDP1): qHTS in cells in absence of CPT | DT40 Tdp1-/- hTDP1 cells, no CPT, ATP luminescence, 48 h | Potency, µM (top dose mostly 46.2 µM), for inactives: at the top dose activity change, negative = growth inhibition, hits mostly inhibitors | 420,000 tested, 15% active | AID 686978, 2013; note: potency is the fitted concentration of half-maximal effect; nearly all actives have a fitted effect of over 55% in size
#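 Camptothecin absent (DMSO only). Human TDP1-complemented DT40 knockout cells, 400 cells/well, 37 °C for minimum 48 hr; ATP measured via CellTiter-Glo, 30 min dark incubation, luminescence.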
# Numbers without * were called inactive; ? = inconclusive; nt = no result given; [ ] = remark or other dose. Rows were chosen to be rich in hits. Some 19% of all compounds tested hit in one or more screens of this group. Unless noted, calls come from the whole dose curve; as a rule, active = well fitted curve in the direction sought with a large enough effect; inconclusive = small, poorly fitted or top-dose-only effect, or another doubt; inactive = no such curve, though single readings can be large; an effect the other way counts as inactive or inconclusive. Unless noted, % is set by controls: 0 for no effect and ±100 for the full control effect.
SMILES,uPA generation,TDP1 cell CPT,IL-1B inflam inh,HT1080-NT tox,HT1080 IDH1KD tx,TDP1 cell noCPT
COc1cc(C2C=C(c3cccs3)Nc3ncnn32)cc(OC)c1OC (configuration not stated),-4.2%,0.82µM*,-4.2,?,?,0.651µM*
CC1(c2nnnn2-c2ccc3c(c2)OCCO3)CCC(=O)N1CCCn1ccnc1 (configuration not stated),nt,-0.6%,7.1,26.8%,19.1%,-26.0%
C(=C\c1ccccc1)/C=N/Nc1nc(N2CCCCC2)nc(N2CCCCC2)n1,0.2%,11.6µM*,6.8,10.7%,14.1%,11.6µM*
CCOC(=O)c1[nH]c(C)c(C(=O)NCc2cccc(OC)c2)c1C,nt,-2.9%,nt,nt,nt,-22.4%
COc1cccc2c1OCC([C@@H]1C[C@H]3CN(Cc4cccc(Cl)c4)C(=O)[C@]34CCCN14)=C2,-0.5%,16.4µM*,-60.8*,-19.5%,-19.5%,?
CN(C)c1ccc(CNC(=O)c2sc3ncccc3c2-n2cccc2)cc1,nt,16.4µM*,nt,nt,nt,20.6µM*
Cc1ccc(NC(=S)NNC(=O)C2CC2c2ccc(C)cc2)cc1 (configuration not stated),-2.3%,1.7%,-1.8,-0.3%,1.2%,-16.3%
NC(N)=N/N=C/c1ccc2cccc(OCc3ccccc3)c2n1,-10.4%,9.2µM*,-96.0*,23.1µM*,?,7.31µM*
Clc1ccc(CCNc2ncnc3nc[nH]c23)cc1,-19.2%,11.6µM*,18.3,-10.4%,-18.6%,7.31µM*
Cc1csc(NC(=O)CCCC(=O)c2ccccc2)n1,21.6%,17.4%,-7.4,11.3%,11.9%,-17.0%
O=C(Nc1ccc(F)cc1)N(Cc1cccs1)Cc1cc2cc3c(cc2[nH]c1=O)OCO3,-9.1%,?,?,-12.9%,-10.8%,16.4µM*
COc1ccc(C)cc1NC(=O)c1cc2c(=O)n3cccc(C)c3nc2s1,nt,1.8%,nt,nt,nt,-2.8%
COc1ccc(NC(=O)c2cc(C)cc(C)c2)cc1S(=O)(=O)N1CCCCC1,-0.8%,-18.1%,-25.0,1.0%[9.24 µM],-4.7%,-19.8%
Cc1[nH]c2ccccc2c1/C=N/NC(=O)C1CC1(c1ccccc1)c1ccccc1 (configuration not stated),-10.8%,?,?,?,?,?
O=c1[nH]c2cc3c(cc2cc1CN(CCCO)Cc1nnnn1Cc1ccc(F)cc1)OCO3,6.3%,?,-8.1,-3.3%,-7.6%,11.6µM*
O=C(CC(SCCO)c1ccc([N+](=O)[O-])cc1)c1ccco1 (configuration not stated),?,-92.9%,?,0.1%,-4.5%,14.6µM*
CCOc1ccc(C(=O)Nc2ccc(N3CCN(C)CC3)cc2)cc1Br,-2.9%,?,-51.6*,-28.8%,?,29.1µM*
Cc1cccc(Cn2c(=O)n(-c3ccccc3C)c(=O)c3c2c2cc(C)ccc2n3C)c1,nt,23.1µM*,nt,nt,nt,20.6µM*
COc1ccc(N2CCN(c3cncc(C)n3)CC2)cc1,nt,-19.2%,-19.7,27.1%,27.1%,-13.4%
Fc1cccc(Cc2c(-c3ccco3)nc3ccc(Br)cn23)c1,nt,16.4µM*,-24.0,?,16.4µM*,16.4µM*
C[C@@H]1CN([C@@H](C)CO)C(=O)c2cc(Br)cnc2O[C@H]1CN(C)Cc1ccccc1C(=O)O,nt,7.1%,13.7,9.2%,3.1%,-2.3%
O=C(NN=Cc1ccccc1Cl)c1ccc([N+](=O)[O-])cc1,-2.2%,6.3%,-6.6,?,17.2%,2.1%
COc1ccc(C2Nc3ccccc3C(=O)N2Cc2ccco2)cc1COc1ccc(F)cc1 (configuration not stated),-1.0%,?,-20.1,-0.3%,-5.9%,?
CC(OC(=O)c1cccc(S(=O)(=O)Nc2cccc(C(F)(F)F)c2)c1)C(=O)Nc1ccc2c(c1)OCCO2 (configuration not stated),-0.4%,-21.7%,-3.7,-15.4%,-9.3%,16.4µM*
